Screening results: PubChem, National Center for Advancing Translational Sciences (NCATS)
TDP1 cell CPT: growth inhibition of DT40 Tdp1-/-;hTDP1 cells with camptothecin (screen for TDP1 inhibitors) | chicken DT40 Tdp1-/-;hTDP1 cells + 20 nM CPT, ATP luminescence, 48 h | Potency, µM (top dose mostly 46.2 µM), inactives show top-dose activity change, negative = growth inhibition, usual class: inhibitors | 420,000 tested, 12% active | AID 686979; also: % is scaled to controls: 0 for no effect and ±100 for the full control effect; nearly all actives have a fitted effect of over 55% in size
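Cell growth measured by CellTiter-Glo luminescence after a minimum 48 h, 37 C compound exposure with 20 nM CPT in Tdp1-knockout DT40 cells stably expressing hTDP1, seeded 400/well; qHTS titration format.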
ClpP mod: qHTS Assay for Activators of ClpP. ATP-dependent Clp protease proteolytic subunit (Bacillus subtilis (strain 168)), P80244. 340,000 tested, 1.9% active. purified B. subtilis ClpP, FRET peptide cleavage, 20 min. Potency, µM (top dose mostly 57.5 µM), inactives show at the highest dose activity change, negative = active; active = well fitted falling curve with a large enough effect; inconclusive = small, poorly fitted or top-dose-only effect; inactive = no such curve, though single readings can be large or run the other way; also: the source files actives as falling curves though it sought activators and does not explain the sign; nearly all actives have a fitted effect of over 65% in size
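Purified B. subtilis ClpP, 10 microg/mL final in Tris/HCl pH8 with KCl, BSA, glycerol and Tween-20, cleaved an Abz/nitrotyrosine-quenched decapeptide. Fluorescence (ex 320, em 430) was read at 0 and 20 min at room temperature. Delta was normalized to 5.8 microM ADEP and DMSO/no-enzyme controls.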
DT40 TDP1 no CPT: qHTS for Inhibitors of human tyrosyl-DNA phosphodiesterase 1 (TDP1): qHTS in cells in absence of CPT; DT40 Tdp1-/- hTDP1 cells, no CPT, ATP luminescence, 48 h; Potency, µM (doses to about 46.2 µM), for the others: at the highest dose activity change, negative = growth inhibition, most hits filed as inhibitors; 420,000 tested, 15% active; AID 686978, 2013; also: % is scaled to controls: 0 for no effect and ±100 for the full control effect; nearly all actives have a fitted effect of over 55% in size
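No-CPT arm: Tdp1-/-;hTDP1 DT40 cells (400/well) plus compounds, incubated ≥48 hr at 37 °C. Readout CellTiter-Glo luminescence.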
TDP1 inh: inhibitors of human tyrosyl-DNA phosphodiesterase TDP1; recombinant TDP1, AlphaScreen DNA substrate cleavage; Potency, µM (highest dose often 130 µM), for the others: top-dose activity change, negative = inhibition, usual class: inhibitors; 350,000 tested, 0.28% active; also: % is scaled to controls: 0 for no effect and ±100 for the full control effect; nearly all actives have a fitted effect of over 40% in size
Target sequence (Q9NUW8 whole entry, looked up): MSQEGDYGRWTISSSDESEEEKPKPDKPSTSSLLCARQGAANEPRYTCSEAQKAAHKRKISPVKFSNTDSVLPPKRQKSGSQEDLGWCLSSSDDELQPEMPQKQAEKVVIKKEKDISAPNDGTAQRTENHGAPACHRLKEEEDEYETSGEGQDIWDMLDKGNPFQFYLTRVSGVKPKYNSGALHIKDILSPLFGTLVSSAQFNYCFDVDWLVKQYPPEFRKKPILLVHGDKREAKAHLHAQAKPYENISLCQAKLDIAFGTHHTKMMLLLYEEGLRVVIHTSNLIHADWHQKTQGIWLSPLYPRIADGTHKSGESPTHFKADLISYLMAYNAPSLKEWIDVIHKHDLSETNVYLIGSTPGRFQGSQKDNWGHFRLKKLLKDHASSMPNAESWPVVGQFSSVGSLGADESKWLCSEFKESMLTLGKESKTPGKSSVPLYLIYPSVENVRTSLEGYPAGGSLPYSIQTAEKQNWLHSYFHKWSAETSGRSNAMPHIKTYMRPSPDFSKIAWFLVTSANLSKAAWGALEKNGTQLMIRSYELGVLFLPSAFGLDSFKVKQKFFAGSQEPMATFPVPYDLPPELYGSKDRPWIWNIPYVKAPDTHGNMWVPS
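Compounds were preincubated with Tdp1 (1 nM final) for 15 min at room temperature before substrate (15 nM final) started a 5 min reaction; beads (10 ug/ml final) were then added for 10 min before AlphaScreen detection.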
Numbers without * were called inactive; ? = inconclusive; . = not tested or not shown; [ ] = dose if it differs, or a comment. In the library only some 17% were active in any assay of this set; here they are far more common. Unless noted, calls follow the shape of the dose curve; as a rule, active = well fitted curve in the direction sought with a large enough effect; inconclusive = small, poorly fitted or top-dose-only effect, or another doubt; inactive = no such curve, though single readings can be large; an effect the other way counts as inactive or inconclusive. Potency is read from the fitted curve at half-maximal effect.

SMILES	TDP1 cell CPT	ClpP mod	DT40 TDP1 no CPT	TDP1 inh
CCCc1cc(-c2nc(-c3ccc(Br)cc3)cs2)ccn1	?	-10%	?	-11%
CCOC(=O)c1[nH]c(C)c(C(=O)Nc2ccc(C)c(F)c2)c1C	10µM*	3%	18µM*	6%
COc1cc(=O)[nH]c(SC(C)C(=O)Nc2ccc3ccccc3c2)n1 (stereo not drawn)	-1%	.	8%	-4%
CN(CCC#N)C(=O)CSc1nnc(-c2c[nH]c3ccccc23)o1	1%	-1%	1%	.
CCOc1ccc(-c2c(C)nn3c(C)c(C(=O)Nc4ccccc4C(=O)OC)cnc23)cc1OCC	?	-1%	-17%	8%
COCCCNc1ncnc2c1sc1nc(-c3ccco3)c3c(c12)CC(C)(C)OC3	?	-1%	15µM*	3%
COCOCCn1cc(CN2CCS(=O)(=O)N(Cc3ccc(-c4cccc(CO)c4)cc3)C(C)C2=O)nn1 (stereo not drawn)	1%	0%	-15%	.
N#Cc1c(N)n(CCOC(=O)c2cccc(Br)c2)c2nc3ccccc3nc12	-9%	?	?	5%
Cc1ccc(C)c(N2CCN(C(=O)c3ccc4nsnc4c3)CC2)c1	12µM*	1%	13µM*	5%
CC(/C=C/c1ccc(Cl)o1)=C\C(=O)O	-7%	-4%	-4%	-12%
Cc1ccc(Cl)cc1N1CCN(C(=O)Cn2nc(C)n3c(cc4sccc43)c2=O)CC1	18µM*	-7%	21µM*	-1%
O=C(/C=C/[C@H]1O[C@@H](n2ccc(=O)[nH]c2=O)[C@H](O)[C@@H]1O)NCc1cccs1	4%	1%	7%	.
O=C(c1ccc2c(c1)OCO2)[C@@H]1[C@@H]2C(=O)N(C3CCCCC3)C(=O)[C@@H]2C2c3ccccc3C=CN21 (stereo partly drawn)	?	-6%	16µM*	8%
COc1ccc(OC)c(NC(=O)CSC2=Nc3ccccc3C3=NC(CC(=O)NCc4ccco4)C(=O)N23)c1 (stereo not drawn)	?	0%	?	2%
CC1CCN(S(=O)(=O)c2ccc3c(c2)N(CC(=O)N(C)Cc2ccccc2)C(=O)CO3)CC1	?	1%	21µM*	5%
Nc1cc(Cl)ccc1C(=O)OCC(=O)NCC1CCCO1 (stereo not drawn)	1%	.	-16%	-3%
COc1ccc(C(=O)Nc2ccc3c(c2)OCCO3)cc1	-28%	-2%	-15%	4%[56.1 µM]
CCOC(=O)c1cc2c(=O)n3ccccc3nc2n(CCCOC)c1=NC(=O)c1c(-c2ccccc2Cl)noc1C	-1%	3%	4%	3%
COc1ccc(-c2nc(CS(=O)CC(=O)NCc3ccc(Cl)cc3)c(C)o2)cc1OC (stereo not drawn)	?	.	?	1%
CCCCCCCCC(=O)NC(NC(=S)N1CCOCC1)C(Cl)(Cl)Cl (stereo not drawn)	?	0%	15µM*	2%
CCN(CC)c1ccc(C=O)c(OC)c1	3%	.	-14%	3%
CSc1ccccc1OCc1cc(C(=O)NC(C)Cc2cccc(C)n2)no1 (stereo not drawn)	16µM*	-1%	13µM*	5%
C[C@H]1CN([C@@H](C)CO)S(=O)(=O)c2ccc(Br)cc2O[C@@H]1CN(C)C(=O)C1CCOCC1	-16%	1%	?	.
CSc1cccc(NC(=O)C2CCCN(S(=O)(=O)c3cccs3)C2)c1 (stereo not drawn)	?	.	18µM*	2%
O=C(CC1Sc2ccc(C(F)(F)F)cc2NC1=O)Nc1ccc(Cl)c(C(F)(F)F)c1 (stereo not drawn)	?	1%	?	.
SMILES	TDP1 cell CPT	ClpP mod	DT40 TDP1 no CPT	TDP1 inh
O=C(Nc1ccccc1)Nc1ccc(O)c2ccccc12	1.6µM*	?	12µM*	.
O=C(NC1CCCC1)c1nc(-c2ccco2)oc1-c1ccccc1	?	5%	?	.
CC(C)(C)OC(=O)N1CCC(c2c(C(=O)NC3CCCCC3)cnn2-c2cccc(Cl)c2)CC1	?	-2%	?	1%
O=C(c1csc2c1CCCC2)N1CCN(c2cccc(C(F)(F)F)c2)CC1	?	-1%	15µM*	-5%
Cc1cccc(NC(=O)Cc2c(F)cccc2Cl)n1	0%	.	-11%	.
COc1cc(CN2CCCC(C(=O)c3ccc4c5c(cccc35)CC4)C2)cc(OC)c1O (stereo not drawn)	4.6µM*	4%	4.6µM*	8%
CC(C)N1C(=O)S/C(=C/c2ccc(Sc3nc4ccccc4[nH]3)o2)C1=O	15µM*	-3%	10µM*	8%
